# Reference: paper PMC5540273 (PLoS ONE, 2017)
# System: MAP4K5
# Settings: concentration: 1 μM, replicates: in singlicate; n = 1
# 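Note: KINOMEscan kinase panel screen.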
row,SMILES,%Inh
1,Cl.c1ccc(-c2ccc3c(Nc4ccc5[nH]ncc5c4)ccnc3c2)nc1 [GW440137],0%
2,COc1cc(Nc2ncc3c(C)nc(-c4cc5ccccc5[nH]4)n3n2)cc(OC)c1OC [GW869516],11%
3,COC(=O)Nc1nc2ccc(Oc3ccc(NC(=O)Nc4cc(C(F)(F)F)ccc4F)cc3)cc2n1C.Cl [GW692089],0%
4,Nc1n[nH]c2cnc(-c3ccccc3)cc12 [SB-642124],0%
5,COc1cc(Nc2nccc(N3CCC(NC(=O)Nc4cccc(C(C)=O)c4)C3)n2)cc(OC)c1OC (centres unmarked) [GSK1379753],0%
6,O=C(NC1CCN(c2ccnc(Nc3ccc(F)cc3)n2)C1)c1cc2ccccc2s1 (centres unmarked) [GSK1379716],0%
7,c1ccc(-c2cnc3nccnn23)cc1 [AH20685],0%
8,Nc1ncnc2c1nc(-c1ccccc1)n2-c1ccccc1 [SKF-97293],2%
9,CN(C)Cc1ccc(-c2ccc3c(Nc4ccc(Oc5ccccn5)cc4)ccnc3c2)o1 [GW567148],61%
10,COc1cc(Nc2nccc(N3CCC(NC(=O)c4cc5ccccc5s4)C3)n2)cc(OC)c1OC (centres unmarked) [GSK1379760],28%
11,Cl.Cl.NCC(NCc1ccc(-c2ccnc3[nH]ccc23)s1)c1ccccc1 (centres unmarked) [GSK1321565],0%
12,Cl.NC(=O)c1cccc(Nc2nccc(Nc3ccc(Oc4c(Cl)cccc4Cl)c(Cl)c3)n2)c1 [GW659009],0%
13,O=C(Nc1ccccc1F)NC1CCN(c2ccnc(Nc3ccc(F)cc3)n2)CC1 [GSK1379800],0%
14,Cc1ccc(C(=O)N2CC[C@@H](O)C2)cc1-n1c(C)cc(OCc2ccc(F)cc2F)c(Br)c1=O,8%
15,CN(C)S(=O)(=O)c1cc(-c2ccc3nccc(-c4cccc(S(N)(=O)=O)c4)c3c2)cnc1N [GSK1669921],0%
16,O=c1[nH]cc(-c2ccc(N3CCOCC3)cc2)c2sc(-c3cn[nH]c3)cc12 [GSK2276055],2%
17,CCCCc1nn2ncccc2c1-c1ccnc(Nc2ccc(N3CCN(C)CC3)cc2)n1 [GW684941],21%
18,O=C(Nc1cccc(-c2nn3ccccc3c2-c2ccnc(Nc3cccc(F)c3)n2)c1)c1c(F)ccc(F)c1Cl [GSK357952],51%
19,c1ccc(-c2n[nH]cc2Nc2ccnc3ccccc23)nc1 [GW694077],0%
20,COc1cc(Nc2nccc(-c3c(-c4cccc(NC(=O)c5c(F)cccc5F)c4)nn4ncccc34)n2)cc(OC)c1OC [GSK327238],98.8%
21,COc1cccc(C(=O)Nc2cccc(Oc3ccc4nc(NC(=O)C5CC5)cn4n3)c2)c1,49%
22,COCCOCCOc1cc2ncc3c4ccc(C#N)cc4[nH]c3c2cc1OC,19%
23,Nc1ncc(-c2ccc3nccc(-c4ccncc4)c3c2)cc1S(=O)(=O)N1CCOCC1 [GSK1627798],3%
24,Cc1cccc(NC(=O)Nc2ccc(Oc3ncnc4ccn(C)c34)cc2)c1,0%
25,CN1CCN(Cc2cccc(-c3ccc4c(Nc5ccc(Oc6ccccc6)cc5)ccnc4c3)c2)CC1 [GW578342],0%
26,COc1cccc(C2=C(Nc3ccc(Cl)c(C(=O)O)c3)C(=O)NC2=O)c1 [SB-390769],100%
27,COc1ccc(Nc2nccc(NCCNC(=O)c3cc4ccccc4s3)n2)cc1 [GSK1379896],8%
28,COc1ccc(CNC(=O)NC2CCN(c3ccnc(Nc4ccc(F)cc4)n3)CC2)cc1 [GSK1379788],0%

# System: MAPKAPK2
# Settings: concentration: 1 μM, replicates: in singlicate; n = 1
row,SMILES,%Inh
1,CC(C)(C)c1ccc2nccc(Nc3cccc(O)c3)c2c1 [GW856795],11%
2,COc1cc2c(cc1OCCN1CCNCC1)ncc1c3ccc(C#N)cc3[nH]c21,0%
3,COc1cc(Nc2nccc(-c3c(-c4cccc(NC(=O)c5c(F)cccc5F)c4)nn4ccccc34)n2)cc(OC)c1OC [GSK323521],24%
4,Cc1ccc(S(=O)(=O)Nc2ccc(Nc3nccc(Nc4cccc5[nH]ncc45)n3)cc2)cc1 [GSK581271],0%
5,CCc1ccc(-c2ccc3c(c2)-c2c(cnn2C)S(=O)(=O)N3C)cc1,13%
6,O=C(Nc1cccc(-c2nn3ncccc3c2-c2ccnc(Nc3ccccc3)n2)c1)c1c(F)cccc1F [GSK198271],24%
7,Fc1ccc(-c2ncn(C3CCNCC3)c2-c2ccnc(Oc3ccc(-c4ccccc4)cc3)n2)cc1 [SB-245391],0%
8,CN(c1ccc(NC(=O)Nc2cc(C(F)(F)F)ccc2F)cc1)c1ccnc(Nc2ccc(S(N)(=O)=O)cc2)n1 [GW809893],0%
9,CC(=O)Nc1nc2cnc(Nc3cc(NC(=O)c4cccc(C5(C#N)CC5)c4Cl)ccc3C)nc2s1,0%
10,Cl.c1ccc(-c2ccc3c(Nc4ccc5[nH]ncc5c4)ccnc3c2)nc1 [GW440137],1%
11,COc1cc(Nc2ncc3c(C)nc(-c4cc5ccccc5[nH]4)n3n2)cc(OC)c1OC [GW869516],0%
12,COC(=O)Nc1nc2ccc(Oc3ccc(NC(=O)Nc4cc(C(F)(F)F)ccc4F)cc3)cc2n1C.Cl [GW692089],6%
13,Nc1n[nH]c2cnc(-c3ccccc3)cc12 [SB-642124],20%
14,COc1cc(Nc2nccc(N3CCC(NC(=O)Nc4cccc(C(C)=O)c4)C3)n2)cc(OC)c1OC (centres unmarked) [GSK1379753],0%
15,O=C(NC1CCN(c2ccnc(Nc3ccc(F)cc3)n2)C1)c1cc2ccccc2s1 (centres unmarked) [GSK1379716],32%
16,c1ccc(-c2cnc3nccnn23)cc1 [AH20685],0%
17,Nc1ncnc2c1nc(-c1ccccc1)n2-c1ccccc1 [SKF-97293],0%
18,CN(C)Cc1ccc(-c2ccc3c(Nc4ccc(Oc5ccccn5)cc4)ccnc3c2)o1 [GW567148],3%
19,COc1cc(Nc2nccc(N3CCC(NC(=O)c4cc5ccccc5s4)C3)n2)cc(OC)c1OC (centres unmarked) [GSK1379760],0%

row,SMILES,%Inh
1,Cl.Cl.NCC(NCc1ccc(-c2ccnc3[nH]ccc23)s1)c1ccccc1 (centres unmarked) [GSK1321565],0%
2,Cl.NC(=O)c1cccc(Nc2nccc(Nc3ccc(Oc4c(Cl)cccc4Cl)c(Cl)c3)n2)c1 [GW659009],0%
3,O=C(Nc1ccccc1F)NC1CCN(c2ccnc(Nc3ccc(F)cc3)n2)CC1 [GSK1379800],6%
4,Cc1ccc(C(=O)N2CC[C@@H](O)C2)cc1-n1c(C)cc(OCc2ccc(F)cc2F)c(Br)c1=O,0%
5,CN(C)S(=O)(=O)c1cc(-c2ccc3nccc(-c4cccc(S(N)(=O)=O)c4)c3c2)cnc1N [GSK1669921],19%
6,O=c1[nH]cc(-c2ccc(N3CCOCC3)cc2)c2sc(-c3cn[nH]c3)cc12 [GSK2276055],0%
7,CCCCc1nn2ncccc2c1-c1ccnc(Nc2ccc(N3CCN(C)CC3)cc2)n1 [GW684941],0%
8,O=C(Nc1cccc(-c2nn3ccccc3c2-c2ccnc(Nc3cccc(F)c3)n2)c1)c1c(F)ccc(F)c1Cl [GSK357952],14%
9,c1ccc(-c2n[nH]cc2Nc2ccnc3ccccc23)nc1 [GW694077],0%
10,COc1cc(Nc2nccc(-c3c(-c4cccc(NC(=O)c5c(F)cccc5F)c4)nn4ncccc34)n2)cc(OC)c1OC [GSK327238],7%
11,COc1cccc(C(=O)Nc2cccc(Oc3ccc4nc(NC(=O)C5CC5)cn4n3)c2)c1,0%
12,COCCOCCOc1cc2ncc3c4ccc(C#N)cc4[nH]c3c2cc1OC,0%
13,Nc1ncc(-c2ccc3nccc(-c4ccncc4)c3c2)cc1S(=O)(=O)N1CCOCC1 [GSK1627798],14%
14,Cc1cccc(NC(=O)Nc2ccc(Oc3ncnc4ccn(C)c34)cc2)c1,0%
15,CN1CCN(Cc2cccc(-c3ccc4c(Nc5ccc(Oc6ccccc6)cc5)ccnc4c3)c2)CC1 [GW578342],3%
16,COc1cccc(C2=C(Nc3ccc(Cl)c(C(=O)O)c3)C(=O)NC2=O)c1 [SB-390769],26%
17,COc1ccc(Nc2nccc(NCCNC(=O)c3cc4ccccc4s3)n2)cc1 [GSK1379896],2%
18,COc1ccc(CNC(=O)NC2CCN(c3ccnc(Nc4ccc(F)cc4)n3)CC2)cc1 [GSK1379788],1%
